Assay results taken from PubChem BioAssay (EPA / NIEHS).
Calls of active or inactive are those of the source. Rule for the calls: active = hit-call score of the fitted dose curve at least 0.9, where 1 is the maximum; inactive = score below 0.9.

What was measured:
Conditions in all cases: mRNA level, 48 h; actives raise or lower the signal
[1] = read-out: Lipoprotein lipase (LPL), LPL (gene 4023); test: LTEA_HepaRG_LPL: Life Technologies and Expression Analysis (LTEA) Assay for Lipoprotein lipase (LPL) using HepaRG (AID 2283515)
Summary of the method: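 Read-out is LPL transcript level by qRT-PCR, normalized to three housekeeping genes and fitted bidirectionally against the DMSO control. Human HepaRG cells received chemicals for 48 h at up to 100 uM.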

[2] = read-out: MicroRNA 122 (MIR122), gene 406906; test: LTEA_HepaRG_MIR122: Life Technologies and Expression Analysis (LTEA) Assay for MicroRNA 122 (MIR122) using HepaRG (AID 2283516); note: the transcript read is the microRNA miR-122
Summary of the method: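 HepaRG, 48 h exposure, 8-pt half-log from 100 uM, 0.5% DMSO; TaqMan qRT-PCR; bidirectional fit vs DMSO.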

[3] = read-out: matrix metalloproteinase-10 (MMP10), MMP10 (gene 4319); test: LTEA_HepaRG_MMP10: Life Technologies and Expression Analysis (LTEA) Assay for matrix metalloproteinase-10 (MMP10) using HepaRG (AID 2283517)
Summary of the method: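 Gain or loss of MMP10 mRNA is fitted relative to the 0.5% DMSO vehicle. The human hepatic line HepaRG receives a 48-hour serum-free exposure, in duplicate, with a maximum concentration of 100 uM.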

MYC, MYC (gene 4609) = test: LTEA_HepaRG_MYC: Life Technologies and Expression Analysis (LTEA) Assay for MYC using HepaRG (AID 2283518)
Summary of the method: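 MYC transcript changes, up or down relative to 0.5% DMSO, from TaqMan qRT-PCR normalized to three housekeeping genes. Human HepaRG cultures received chemicals for 48 h at eight half-log concentrations up to 100 uM, in duplicate.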

[4] = read-out: matrix metalloproteinase-3 (MMP3), MMP3 (gene 4314); test: LTEA_HepaRG_MMP3: Life Technologies and Expression Analysis (LTEA) Assay for matrix metalloproteinase-3 (MMP3) using HepaRG (AID 2283519)
Summary of the method: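 HepaRG, human; 48 h dosing, 8 conc. (max 100 uM, half-log), duplicate, 0.5% DMSO. Readout: MMP3 transcript by Fluidigm TaqMan qRT-PCR, ACTB/GAPDH/POLR2A-normalised. Gain or loss fitted vs DMSO.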

[5] = read-out: Paternally Expressed 10 (PEG10), PEG10 (gene 23089); test: LTEA_HepaRG_PEG10: Life Technologies and Expression Analysis (LTEA) Assay for Paternally Expressed 10 (PEG10) using HepaRG (AID 2283520);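 for AC50: PEG10 transcript by qRT-PCR normalised to ACTB GAPDH and POLR2A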
Summary of the method: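 Chemicals tested on HepaRG cells for 48 h, highest concentration 100 uM. PEG10 expression assessed by qRT-PCR relative to DMSO control.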

[6] = read-out: Nuclear factor NF-kappa-B p105 subunit (Homo sapiens) (UniProt P19838); test: LTEA_HepaRG_NFKB1: Life Technologies and Expression Analysis (LTEA) Assay for Nuclear Factor Kappa B Subunit 1 (NFKB1) using HepaRG (AID 2283521)
Summary of the method: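 Differentiated human HepaRG cells in serum-free induction medium with 0.5% DMSO were exposed for 48 h to eight half-log concentrations, top 100 uM, in duplicate. NFKB1 mRNA measured by Fluidigm TaqMan qRT-PCR, normalised to ACTB, GAPDH and POLR2A; bidirectional fit versus DMSO.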

[7] = read-out: Protein phosphatase 2A (PPP2R4), PTPA (gene 5524); test: LTEA_HepaRG_PPP2R4: Life Technologies and Expression Analysis (LTEA) Assay for Protein phosphatase 2A (PPP2R4) using HepaRG (AID 2283522)
Summary of the method: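 Gene-expression endpoint in HepaRG hepatic cells: 48 h treatment across eight half-log concentrations up to 100 uM in 0.5% DMSO. PPP2R4 mRNA by qRT-PCR, normalized to three endogenous control genes.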

[8] = read-out: Phosphatase and tensin (PTEN), PTEN (gene 5728); test: LTEA_HepaRG_PTEN: Life Technologies and Expression Analysis (LTEA) Assay for Phosphatase and tensin (PTEN) using HepaRG (AID 2283523)
Summary of the method: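 Read-out is PTEN transcript level by multiplexed TaqMan qRT-PCR after 48 h chemical treatment of human HepaRG cultures in serum-free induction medium. Concentrations spanned 100 uM downward in half-log steps, 0.5% DMSO throughout; activity fitted in both directions against vehicle.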

[9] = read-out: solute carrier (SLC22A1), SLC22A1 (gene 6580); test: LTEA_HepaRG_SLC22A1: Life Technologies and Expression Analysis (LTEA) Assay for solute carrier (SLC22A1) using HepaRG (AID 2283524)
Summary of the method: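 HepaRG (human liver line), 48 h dosing in serum-free induction medium; 8 conc., half-log down from 100 uM, 0.5% DMSO vehicle, duplicates. Endpoint: SLC22A1 mRNA, qRT-PCR, housekeeping-normalized; gain/loss fit vs DMSO.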

[10] = read-out: Pyruvate Dehydrogenase Kinase 4 (PDK4), PDK4 (gene 5166); test: LTEA_HepaRG_PDK4: Life Technologies and Expression Analysis (LTEA) Assay for Pyruvate Dehydrogenase Kinase 4 (PDK4) using HepaRG (AID 2283525)
Summary of the method: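 In this multiplexed human HepaRG expression assay, cells are treated 48 h with test chemicals across an eight-point range starting at 100 uM. PDK4 mRNA changes, normalized to ACTB/GAPDH/POLR2A, are fitted in both directions relative to vehicle.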

[11] = read-out: NAD(P)H dehydrogenase [quinone] 1 (NQO1), NQO1 (gene 1728); test: LTEA_HepaRG_NQO1: Life Technologies and Expression Analysis (LTEA) Assay for NAD(P)H dehydrogenase [quinone] 1 (NQO1) using HepaRG (AID 2283526)
Summary of the method: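 Human HepaRG hepatic cells received chemicals for 48 h in serum-free induction medium with 0.5% DMSO, up to 100 uM. Expression was assessed by TaqMan qRT-PCR against housekeeping controls and fitted bidirectionally against DMSO.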

[12] = read-out: Nuclear factor erythroid 2-related factor 2 (Homo sapiens) (UniProt Q16236); test: LTEA_HepaRG_NFE2L2: Life Technologies and Expression Analysis (LTEA) Assay for Nuclear factor erythroid 2-related factor 2 (NFE2L2) Transcription Factor using HepaRG (AID 2283527)
Summary of the method: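 Transcript level of NFE2L2 is the read-out, measured by microfluidic TaqMan qRT-PCR and normalized to three housekeeping genes. Human HepaRG cultures received test chemical for 48 h at up to 100 uM in half-log steps. Gain or loss of signal is fitted relative to 0.5% DMSO.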

[13] = read-out: succinate dehydrogenase complex iron sulfur subunit B (SDHB), SDHB (gene 6390); test: LTEA_HepaRG_SDHB: Life Technologies and Expression Analysis (LTEA) Assay for succinate dehydrogenase complex iron sulfur subunit B (SDHB) using HepaRG (AID 2283528)
Summary of the method: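 HepaRG cells (~100,000/well, plated 48 h) exposed in duplicate for 48 h in serum-free induction medium to 8-point half-log series from 100 uM in 0.5% DMSO; mRNA by qRT-PCR normalised to ACTB, GAPDH, POLR2A; bidirectional fit versus DMSO.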

[14] = read-out: Signal transducer and activator of transcription 3 (Homo sapiens) (UniProt P40763); test: LTEA_HepaRG_STAT3: Life Technologies and Expression Analysis (LTEA) Assay for Signal transducer and activator of transcription (STAT3) using HepaRG (AID 2283529)
Summary of the method: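 Read-out is STAT3 mRNA level by qRT-PCR, normalized to three housekeeping genes, in human HepaRG liver cells treated for 48 h. Concentrations ran from 100 uM downward in half-log steps; curves were fitted for gain or loss relative to 0.5% DMSO.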

[15] = read-out: solute carrier (SLCO1B1), SLCO1B1 (gene 10599); test: LTEA_HepaRG_SLCO1B1: Life Technologies and Expression Analysis (LTEA) Assay for solute carrier (SLCO1B1) using HepaRG (AID 2283530)
Summary of the method: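 SLCO1B1 transcript levels were quantified by TaqMan qRT-PCR using three housekeeping genes for normalization. This followed 48 h chemical exposure (100 uM top, half-log, 8 points, 0.5% DMSO) of HepaRG liver cells, with gain or loss fitted relative to DMSO.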

[16] = read-out: sulfotransferase 2A1 (SULT2A1), SULT2A1 (gene 6822); test: LTEA_HepaRG_SULT2A1: Life Technologies and Expression Analysis (LTEA) Assay for sulfotransferase 2A1 (SULT2A1) using HepaRG (AID 2283531)
Summary of the method: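 Expression change of SULT2A1, by qRT-PCR with three housekeeping-gene normalization, was scored bidirectionally versus DMSO. Cells: differentiated HepaRG, dosed in duplicate for 48 h across 8 points, highest 100 µM, half-log dilution, 0.5% DMSO.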

[17] = read-out: Transforming Growth Factor (TGFA), TGFA (gene 7039); test: LTEA_HepaRG_TGFA: Life Technologies and Expression Analysis (LTEA) Assay for Transforming Growth Factor (TGFA) using HepaRG (AID 2283532)
Summary of the method: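 HepaRG (human liver line), 48 h exposure, 8 conc. half-log down from 100 uM, 0.5% DMSO vehicle, duplicates; serum-free induction medium. TGFA mRNA by TaqMan qRT-PCR, ACTB/GAPDH/POLR2A normalization; gain/loss fit vs DMSO.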

[18] = read-out: Transforming Growth Factor (TGFB1), TGFB1 (gene 7040); test: LTEA_HepaRG_TGFB1: Life Technologies and Expression Analysis (LTEA) Assay for Transforming Growth Factor (TGFB1) Transporter using HepaRG (AID 2283533)
Summary of the method: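 TGFB1 transcript measured by qRT-PCR with normalisation to three housekeeping genes (ACTB, GAPDH, POLR2A); human HepaRG line treated in duplicate for 48 hr with an 8-point series topping at 100 uM, 0.5% DMSO vehicle, bidirectionally fitted.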

TIMP1, TIMP1 (gene 7076) = test: LTEA_HepaRG_TIMP1: Life Technologies and Expression Analysis (LTEA) Assay for TIMP1 using HepaRG (AID 2283534)
Summary of the method: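 Bidirectional change in TIMP1 transcript versus 0.5% DMSO, measured by TaqMan qRT-PCR with three housekeeping genes for normalization. HepaRG human liver cells dosed 48 h in duplicate, top concentration 100 uM with half-log dilutions.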

Measured: AC50

Chain of Nuclear factor erythroid 2-related factor 2 (Homo sapiens) (Q16236 whole entry, looked up): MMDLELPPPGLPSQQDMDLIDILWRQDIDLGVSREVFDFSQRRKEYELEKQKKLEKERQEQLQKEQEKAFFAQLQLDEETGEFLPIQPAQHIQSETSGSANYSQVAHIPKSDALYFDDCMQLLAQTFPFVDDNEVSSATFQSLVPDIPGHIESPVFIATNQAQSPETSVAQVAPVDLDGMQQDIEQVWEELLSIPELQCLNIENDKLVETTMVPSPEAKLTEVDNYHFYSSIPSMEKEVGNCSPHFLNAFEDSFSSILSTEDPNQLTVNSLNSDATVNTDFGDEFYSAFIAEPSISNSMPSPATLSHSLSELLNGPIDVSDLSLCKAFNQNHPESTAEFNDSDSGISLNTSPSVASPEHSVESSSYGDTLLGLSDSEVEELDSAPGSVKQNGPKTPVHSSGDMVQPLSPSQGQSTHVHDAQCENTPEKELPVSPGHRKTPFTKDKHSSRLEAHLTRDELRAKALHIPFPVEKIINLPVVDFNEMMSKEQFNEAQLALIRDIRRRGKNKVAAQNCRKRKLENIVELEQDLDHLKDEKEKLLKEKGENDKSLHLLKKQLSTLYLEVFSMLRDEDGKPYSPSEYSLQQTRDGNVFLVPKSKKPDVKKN
Chain of Signal transducer and activator of transcription 3 (Homo sapiens) (P40763 whole entry, looked up): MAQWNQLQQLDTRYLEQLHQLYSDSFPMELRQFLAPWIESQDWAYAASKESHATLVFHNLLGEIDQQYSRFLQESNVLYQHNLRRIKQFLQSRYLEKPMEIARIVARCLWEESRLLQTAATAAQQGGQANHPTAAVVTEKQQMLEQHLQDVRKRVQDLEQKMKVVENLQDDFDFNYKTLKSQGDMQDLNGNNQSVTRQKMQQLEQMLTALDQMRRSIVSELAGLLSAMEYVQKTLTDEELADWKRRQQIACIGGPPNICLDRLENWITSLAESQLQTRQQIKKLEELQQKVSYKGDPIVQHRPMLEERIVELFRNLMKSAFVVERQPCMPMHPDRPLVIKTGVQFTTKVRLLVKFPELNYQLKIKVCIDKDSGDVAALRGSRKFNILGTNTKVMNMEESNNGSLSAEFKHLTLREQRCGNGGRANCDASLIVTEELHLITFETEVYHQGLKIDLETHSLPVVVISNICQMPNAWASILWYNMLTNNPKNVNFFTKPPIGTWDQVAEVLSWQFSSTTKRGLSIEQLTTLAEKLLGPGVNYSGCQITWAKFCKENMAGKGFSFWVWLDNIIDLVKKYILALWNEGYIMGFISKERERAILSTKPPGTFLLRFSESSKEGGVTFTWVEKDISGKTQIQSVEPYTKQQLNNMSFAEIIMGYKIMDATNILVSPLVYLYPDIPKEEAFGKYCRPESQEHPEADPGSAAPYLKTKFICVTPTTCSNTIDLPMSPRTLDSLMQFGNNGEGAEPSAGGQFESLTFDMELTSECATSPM
Chain of Nuclear factor NF-kappa-B p105 subunit (Homo sapiens) (P19838 whole entry, looked up): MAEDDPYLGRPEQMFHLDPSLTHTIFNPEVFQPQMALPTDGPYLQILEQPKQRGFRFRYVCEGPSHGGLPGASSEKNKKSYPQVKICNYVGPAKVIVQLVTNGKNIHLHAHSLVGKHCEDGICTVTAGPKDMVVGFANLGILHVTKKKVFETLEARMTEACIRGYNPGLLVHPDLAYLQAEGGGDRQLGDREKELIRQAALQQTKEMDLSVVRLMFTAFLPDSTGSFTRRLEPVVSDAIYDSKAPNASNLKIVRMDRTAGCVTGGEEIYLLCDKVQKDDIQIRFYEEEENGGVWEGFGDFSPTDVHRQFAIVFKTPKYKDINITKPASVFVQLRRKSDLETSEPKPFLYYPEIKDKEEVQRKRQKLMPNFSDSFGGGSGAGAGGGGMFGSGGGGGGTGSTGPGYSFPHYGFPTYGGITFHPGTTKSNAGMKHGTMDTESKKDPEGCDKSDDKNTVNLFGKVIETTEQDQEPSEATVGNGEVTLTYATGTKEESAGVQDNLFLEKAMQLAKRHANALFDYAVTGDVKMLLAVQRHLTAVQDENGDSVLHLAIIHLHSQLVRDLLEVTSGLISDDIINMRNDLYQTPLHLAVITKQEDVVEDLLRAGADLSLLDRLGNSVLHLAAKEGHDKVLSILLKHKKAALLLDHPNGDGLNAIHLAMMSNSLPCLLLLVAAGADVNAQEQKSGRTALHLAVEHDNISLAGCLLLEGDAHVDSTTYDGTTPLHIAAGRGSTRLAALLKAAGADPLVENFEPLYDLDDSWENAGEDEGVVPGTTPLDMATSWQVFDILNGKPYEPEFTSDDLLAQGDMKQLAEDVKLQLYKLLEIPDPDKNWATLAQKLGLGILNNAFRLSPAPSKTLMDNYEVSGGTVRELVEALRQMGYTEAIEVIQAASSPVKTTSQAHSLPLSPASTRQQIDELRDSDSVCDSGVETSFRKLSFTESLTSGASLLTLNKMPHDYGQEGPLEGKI

CC(C)(O)c1ccc(CNC(=O)c2cccnc2Oc2ccc3nonc3c2)cc1
inactive: all assays above

O=C(Nc1ccc(Cl)cc1)Nc1ccc(Cl)c(Cl)c1
inactive: [2] | [12]
active: [1] 12.7 µM | [3] 27.6 µM | MYC, MYC (gene 4609) 28.6 µM | [4] 28.1 µM | [5] 21.8 µM | [6] 12.2 µM | [7] 21.3 µM | [8] 22.2 µM | [9] 17.4 µM | [10] 27 µM | [11] 17.8 µM | [13] 13.2 µM | [14] 14.2 µM | [15] 18.7 µM | [16] 22.7 µM | [17] 25.5 µM | [18] 24.4 µM | TIMP1, TIMP1 (gene 7076) 16 µM

CC(O)CC(C)(C)O (configuration not stated)
inactive: all assays above

O=C1c2ccccc2C(=O)N1CCc1noc(-c2ccc(CN3CCCCCC3)s2)n1
active: [1] 20.7 µM | [5] 42.2 µM
not listed: [16]
inactive: all other assays above

O=C(O)Cn1c(=O)n(Cc2ccc(Br)cc2F)c(=O)c2ccc(Cl)cc21
active: [1] 9.92 µM | [10] 38.8 µM
inactive: all other assays above

CCCCCCCCCCCO
inactive: all assays above

c1ccc2ccccc2c1
inactive: all assays above

Cc1cc(F)ccc1-c1cc(N2CC[C@@H](O)[C@H]2CO)ncc1N(C)C(=O)C(C)(C)c1cc(C(F)(F)F)cc(C(F)(F)F)c1
active: [1] 48.8 µM | [2] 9.28 µM | [3] 68.7 µM | MYC, MYC (gene 4609) 17.3 µM | [7] 21.5 µM | [8] 66.4 µM | [9] 20.7 µM | [11] 79.8 µM | [12] 11.5 µM | [13] 75.1 µM | [15] 12.9 µM | [16] 24.7 µM | [17] 23.6 µM | [18] 19.3 µM
inactive: [4] | [5] | [6] | [10] | [14] | TIMP1, TIMP1 (gene 7076)

COCC(C)OCC(C)OCC(C)O (configuration not stated)
inactive: all assays above

CC[C@@H]1C[C@H](N(Cc2cc(C(F)(F)F)cc(C(F)(F)F)c2)C(C)=O)c2cc(C(F)(F)F)ccc2N1C(=O)OC(C)C
active: [5] 11.6 µM
inactive: all other assays above

CCCCCc1ccc(N)cc1
not listed: [16]
inactive: all other assays above

CC(C)(c1cc(Br)c(O)c(Br)c1)c1cc(Br)c(O)c(Br)c1
active: [1] 84.5 µM | MYC, MYC (gene 4609) 89.5 µM | [8] 72.7 µM | [9] 53.4 µM | [10] 88.9 µM | [11] 86.6 µM | [17] 89.1 µM
not listed: [16]
inactive: all other assays above
